NPR2 activator: GC-B (human) receptor activation. P20594. HEK293-GC-B cells, CNP EC30, cGMP TR-FRET; 0% at EC30 CNP, 100% saturating CNP. activation, % at 10 µM. hit rate 0.11% among 370,000. AID 1920062;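 active = activation at 10 µM reaching about 35% in either raw or pattern-adjusted values, limit read from the data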
NPR1 activator: GC-A (human) enzyme activation. HEK293 GC-A cells, cGMP TR-FRET, EC30 ANP; 0% at EC30 ANP, 100% saturating ANP. activation, % at 10 µM. hit rate 0.14% among 370,000. AID 1671463; in the data active = activation above about 40%
Rce1 inh: blocks yeast Ras-converting enzyme. yeast membranes, quenched prenylated peptide cleavage fluorescence. AID 2563. hit rate 0.27% among 290,000. calls only. Q03530;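 active = fall in fluorescence gain of 50% or more versus controls, with final raw signal at or below 3038400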;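 also: plate controls were neutral control wells for no effect and wells lacking membranes for full effect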
PLCb3 inh: PLC-beta3 (human) inhibition, primary screen; Purified PLC-beta3, fluorogenic substrate, fluorescence; Q01970; inhibition, % at 12.2 µM; hit rate 0.18% among 370,000;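 also: 0% = median of compound wells on plate and 100% = full blocker control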
PLC-gamma1 inh: inhibitors of human phospholipase C gamma1; P19174; purified PLC-gamma1, fluorogenic substrate, fluorescence; hit rate 0.84% among 370,000; AID 720700; inhibition, % at 12.2 µM; in the data active = inhibition above about 9.5%
M18AAP inhibitor: PfM18AAP enzyme inhibition; recombinant PfM18AAP, H-Glu-NHMec fluorogenic cleavage; inhibition, % at 7.35 µM; hit rate 1.2% among 290,000; AID 1822;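 active = inhibition above the campaign mean inhibition over all tested compounds plus 3 SD, cut at about 28% in these data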;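 also: 0% = plate median of test compound wells and 100% = 2 mM ZnCl2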
PLCg1 ctr: PLC-gamma1 inhibition, counter-screen for PLC-beta3 hits; shares compounds with PLC-gamma1 inh; purified PLC-gamma1, fluorogenic substrate, fluorescence; hit rate 3.1% among 3,300; inhibition, % at 12.3 µM; in the data active = inhibition above about 9.5%
PLCb3 confirm: human PLC-beta3 inhibition, confirmation | inhibition, % at 12.3 µM | shares compounds with PLC-gamma1 inh | purified PLC-beta3, fluorogenic substrate fluorescence | hit rate 1% among 3,300
* hit, by the source's call; i = inactive; x = no result given; ! = not confirmed by another sample. Compounds with a hit are over-represented: about 2.2% of the library has one in this group of screens. Rule as the data show it, unless noted: active = inhibition above about 11%; inactive = the rest.

SMILES	NPR2 activator	NPR1 activator	Rce1 inh	PLCb3 inh	PLC-gamma1 inh	M18AAP inhibitor	PLCg1 ctr	PLCb3 confirm
Cc1ccc(-n2c(Cc3cccs3)nnc2SCC(=O)Nc2ccccc2-c2ccccc2)cc1	-13	-17	x	2	3	x	x	x
CCNC(=O)COC(=O)C1CCN(S(=O)(=O)c2ccc3c(c2)OCCO3)CC1	10	1	i	-4	10*	x	-4	-1
O=C(CSc1nn(-c2ccccc2)c(=S)s1)NC1CCS(=O)(=O)C1 (stereo not drawn)	-1	2	i	4	0	9	x	x
CCCCCCCCN1C(=O)[C@@H](CC(=O)N2CCN(C(=O)c3ccco3)CC2)C[C@@]2(C(=O)OC)C1=C[C@H](COCc1ccccc1)O[C@@H]2C	5	4	x	-1	3	x	x	x
O=C(CCc1ccc(S(=O)(=O)NCCc2ccccc2)cc1)Nc1ccc2c(c1)OCO2	-3	-2	i	-1	10*	2	-6	-4
COCC(O)CSc1c([N+](=O)[O-])nc(C)n1Cc1ccc(OC)c([N+](=O)[O-])c1 (stereo not drawn)	-8	0	i	2	10*	-6	7	5
COc1cccc(C(=O)N/N=C/c2ccc(OC3CSC3)cc2)c1	-9	-5	i	2	10*	-9	-1	0
O=C1Nc2ccccc2CCc2ccccc21	0	1	x	0	-1	x	x	x
O=c1c(Cl)c(NCC2CCCO2)cnn1C12CC3CC(CC(C3)C1)C2 (stereo not drawn)	-2	0	i	-1	12*	0	-7	-2
O=C(CCc1ccccc1)N[C@H]1[C@H](OCc2ccccc2)CCC[C@@]12C(=O)N(Cc1ccccc1)c1ccc(-c3cnccn3)cc12	5	0	x	-133	-99	x	x	x
CN(C)c1ccc(O)c2c1CC1CC3[C@@H](N(C)C)C(=O)C(C(N)=O)=C(O)[C@]3(O)C(=O)C1=C2O (stereo partly drawn)	-8	1	i	1	17*	23	-3	-7
COc1cccc(C(=O)N[C@H](C(=O)N2CCC[C@H]2C(=O)NCCc2ccccc2Cl)C(C)C)c1	-4	0	x	1	3	x	x	x
Nc1[nH][nH]c(=O)c1N=Nc1cccc(Cl)c1	-8	-25	i	11*	11*	21	0	4
CCOc1cc(/C=C2\C(=O)ON=C2c2ccccc2)ccc1OC	10	29	i	-5	-1	7	x	x
O=C(O)C(Cc1ccccc1)n1cnnn1 (stereo not drawn)	1	1	i	5	10*	-10	-5	-2
O=C(COc1ccc(S(=O)(=O)N2CCOCC2)cc1)NC1CC1	-2	-1	x	2	10*	-8	1	3
CC12CN3CC(C)(CN(C1)C3c1ccc3c(c1)OCO3)C2 (stereo not drawn)	2	1	x	4	3	1	x	x
CN1CCN(c2ccc(NC(=O)c3cccc(OCc4ccccc4)c3)cc2)CC1	0	4	i	1	-1	-1	x	x
CN(Cc1ccccc1)C(=O)Cn1nnc(-c2ccccc2)c1COc1ccc2ccccc2c1	2	-3	x	2	11*	x	-2	-4
COC(=O)[C@]12C[C@H](CC(=O)N3CCCCC3)C(=O)N(CCc3ccc(OC)c(OC)c3)C1=C[C@H](C(C)C)O[C@@H]2C1CC1	2	4	x	-2	-2	x	x	x
C=CCn1c(SCCN2C(=O)c3ccccc3C2=O)nc2scc(-c3ccc(F)cc3)c2c1=O	-80	-104	x	6	13*	x	-4	-2
CC(C)c1ccc(OC[C@@H](O)CN2CCC(C(O)(c3ccccc3)c3ccccc3)CC2)cc1	-4	-6	x	5	2	x	x	x
CCOc1ccc(Cl)cc1S(=O)(=O)N1CCN(c2ccc(C)c(C)c2)CC1	2	-2	i	2	10*	-12	-8	-3
CC(Sc1nnc(C2CC2)n1N)C(=O)NC1CCCCC1C (stereo not drawn)	2	-2	i	3	9.9*	0	-4	1
CC(=O)C1C(c2ccccc2)c2c(n[nH]c2C)CC1(C)O (stereo not drawn)	5	-1	i	3	12*	-6	-4	-3
SMILES	NPR2 activator	NPR1 activator	Rce1 inh	PLCb3 inh	PLC-gamma1 inh	M18AAP inhibitor	PLCg1 ctr	PLCb3 confirm
CCCCN1C(=O)N2Cc3cc(OC)ccc3C2CS1(=O)=O (stereo not drawn)	5	-2	x	-1	-2	x	x	x
CN1C(=O)c2cc(NC(=O)Nc3ccccc3F)ccc2OC[C@H]2O[C@@H](CC(=O)NCc3ccc(-c4ccccc4)cc3)CC[C@@H]21	-4	-3	x	10	12*	x	13*	12*
CCCCOCCCNC(=O)C[C@@H]1C(=O)N2CCCC3=C2[C@@]1(C(=O)OCC)CCC3	6	3	x	1	-2	x	x	x
C[C@H]1[C@H](NC(=O)c2ccc(C(C)(C)C)cc2)CC[C@@]23CCCN2C(=O)CCC[C@@H]13	2	-3	x	2	-3	x	x	x
CCCOc1cccc(/C=N/NC(=O)c2csc(C)c2C)c1	-1	-3	i	5	11*	-3	-4	-2
CC(=O)N1CCc2cc(S(=O)(=O)NC(C(=O)Nc3ccc4c(c3)OCCO4)C(C)C)ccc21 (stereo not drawn)	3	6	i	3	11*	-8	3	5
COc1ccc(-n2c(SCC(=O)NCC3CCCO3)nnc2-c2ccncc2)cc1 (stereo not drawn)	5	2	x	2	1	x	x	x
CCCC(C)C(=O)Nc1cc([N+](=O)[O-])ccc1Cl (stereo not drawn)	4	3	i	-2	0	6	x	x
CC(=O)Nc1ccc(NC(=O)c2csc([C@@H]3O[C@H](CO)[C@H](O)[C@H](O)[C@H]3O)n2)cc1	-8	3	x	2	-1	x	x	x
CCOCCCNC(=O)CN1CCN(S(=O)(=O)c2ccc3c(c2)CCC3)CC1	-6	-1	x	-10	9.6*	x	-6	-4
CCn1cnnc1SCC(=O)Nc1ccccc1C(=O)NC1CC1	-1	-1	x	11*	11*	x	-2	0
CC(C)C(C)NC(=O)COC(=O)C1CCN(S(=O)(=O)c2ccc3c(c2)OCCO3)CC1 (stereo not drawn)	10	-1	i	-2	11*	x	-6	-1
Cc1ccc(NC(=S)N/C(=N/S(=O)(=O)c2ccccc2)c2ccccc2)cc1	0	2	i	-2	16*!	-23	-4	-1
CC(=O)C(C)Oc1ccc2c3c(c(=O)oc2c1)CCCCC3 (stereo not drawn)	2	1	i	-297	-210	-3	x	x
C[C@H]1[C@@H](OC(=O)Nc2ccc(Cl)cc2)CC[C@@]23CCCN2C(=O)CCC[C@@H]13	-6	-5	x	-1	-2	x	x	x
CCCCn1nc2cc(C(=O)NCc3ccco3)ccc2c1OCC	7	-2	i	-451	-292	-8	x	x
